Measurements taken from ChEMBL document CHEMBL1961873, “Compounds: GSK PKIS; Assays: Nanosyn kinase panel” (2012).
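Further: reported value is the mean inhibition of RSK4, from the GSK PKIS kinase inhibitor screen.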

The compounds below were run against Ribosomal protein S6 kinase alpha-6 (Homo sapiens) (UniProt Q9UK32). Details: at 0.1 µM.
Chain of Ribosomal protein S6 kinase alpha-6 (Homo sapiens) (Q9UK32 whole entry): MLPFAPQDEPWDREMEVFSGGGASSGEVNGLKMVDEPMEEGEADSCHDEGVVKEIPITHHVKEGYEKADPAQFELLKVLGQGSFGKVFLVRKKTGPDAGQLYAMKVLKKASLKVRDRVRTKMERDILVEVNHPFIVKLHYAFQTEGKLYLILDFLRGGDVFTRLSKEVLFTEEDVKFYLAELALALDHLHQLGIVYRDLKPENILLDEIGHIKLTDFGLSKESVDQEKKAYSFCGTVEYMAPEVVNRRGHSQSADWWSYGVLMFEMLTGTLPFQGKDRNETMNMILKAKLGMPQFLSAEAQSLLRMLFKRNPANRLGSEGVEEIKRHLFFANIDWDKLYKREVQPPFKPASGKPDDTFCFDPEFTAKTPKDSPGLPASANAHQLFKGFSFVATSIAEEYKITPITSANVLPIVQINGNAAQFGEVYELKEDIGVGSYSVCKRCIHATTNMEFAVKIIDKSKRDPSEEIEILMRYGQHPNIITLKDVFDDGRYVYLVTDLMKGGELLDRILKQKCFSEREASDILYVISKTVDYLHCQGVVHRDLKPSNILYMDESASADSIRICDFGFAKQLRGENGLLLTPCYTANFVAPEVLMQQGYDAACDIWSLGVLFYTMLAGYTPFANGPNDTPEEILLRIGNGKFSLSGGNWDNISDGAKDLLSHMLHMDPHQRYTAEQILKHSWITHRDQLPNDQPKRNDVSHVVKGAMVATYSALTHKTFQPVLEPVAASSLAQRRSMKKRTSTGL
`NC(=O)Cc1ccccc1Oc1nccc(-c2c(-c3ccc(F)cc3)ncn2C2CCNCC2)n1` gave an inhibition of 1.6%.
`C[C@@H](Oc1cc(-n2cnc3ccc(OC4CCN(C)CC4)cc32)sc1C(N)=O)c1ccccc1Cl` gave an inhibition of 7.23%.
`NS(=O)(=O)c1ccc(N/N=C2\C(=O)Nc3ccc(-c4cnco4)cc32)cc1` showed an inhibition of 0.03%.
For `NS(=O)(=O)c1ccc(Nc2cc(-c3ccc(O)c(F)c3)n[nH]2)cc1`, the inhibition was 13.4%.
In the case of `CCS(=O)(=O)c1ccc(OC)c(Nc2ncc(-c3ccccc3Cl)o2)c1`, the inhibition was 2.01%.
`COc1cc(Nc2ncc3c(C)nc(-c4cccc(C(F)(F)F)c4)n3n2)cc(OC)c1OC` showed an inhibition of 5.57%.
For `Cc1ccc(C(=O)NC2CCC2)cc1-c1ccc(C(=O)NCC2CC2)cc1`, the inhibition was 1.63%.
With `C[C@@H](Oc1cc(-n2cnc3ccc(OCC4CCN(C)CC4)cc32)sc1C(N)=O)c1ccccc1Cl` the inhibition was 8.06%.
Compound `Fc1ccc(-c2ncn(C3CCNCC3)c2-c2ccnc(Oc3ccc4c(c3)OCO4)n2)cc1` has an inhibition of 0.63%.
In the case of `CCS(=O)(=O)c1ccc(OC)c(Nc2ncc(-c3cccc(-c4ccccc4F)c3)o2)c1`, the inhibition was -0.01%.
`CN(c1ccc(NC(=O)Nc2c(Cl)cccc2Cl)cc1)c1ccnc(Nc2cccc(CS(C)(=O)=O)c2)n1` showed an inhibition of 0.45%.
In the case of `O=C(NCC1CC1)c1ccc(-c2cccc(C(=O)NC3CC3)c2)cc1`, the inhibition was 0.55%.
`COc1ccc2cc(-c3c(-c4ccncc4)nc(-c4ccc(S(C)(=O)=O)cc4C)n3C)ccc2c1` was tested, and the inhibition was 1.53%.
For `NC(=O)c1ccc(Oc2nccc(-c3c(-c4ccc(F)cc4)ncn3C3CCNCC3)n2)cc1`, the inhibition was 1.77%.
Compound `Nc1nccc(-c2c(-c3ccc(F)cc3)ncn2C2CCC(O)CC2)n1` (centres undefined) has an inhibition of -0.21%.
`COc1cc2ncn(-c3cc(OCCc4ccccc4)c(C(N)=O)s3)c2cc1OC` was tested, and the inhibition was 1.48%.
Work on `Cc1ccc(NC(=O)c2ccoc2)cc1-c1ccc(C(=O)NCC2CC2)cc1` yielded an inhibition of -0.1%.
In the case of `COc1cc(Nc2ncc(-c3ccccc3)o2)cc(OC)c1OC`, the inhibition was 0.47%.
In the case of `O=C(Nc1n[nH]c2nc(-c3ccc(O)cc3)c(Br)cc12)C1CC1`, the inhibition was 16.4%.
Compound `CCc1nccc2c1nc(-c1nonc1N)n2CC` has an inhibition of -0.93%.
Compound `COc1ccc(C2=C(N3CCc4ccccc43)C(=O)NC2=O)cc1` has an inhibition of 2.62%.
For `COc1ccc(-c2ccc3c(NC(=O)C4CC4)n[nH]c3n2)cc1`, the inhibition was 0.83%.
With `COc1cc2ncn(-c3cc(OCc4ccccc4C(F)(F)F)c(C(C)=O)s3)c2cc1OC` the inhibition was 1.64%.
In the case of `Fc1ccc(-c2ncn(C3CCNCC3)c2-c2ccnc(Oc3ccc(Oc4ccccc4)cc3)n2)cc1`, the inhibition was 2.38%.
Work on `COc1cc2ncn(-c3cc(OCc4cccs4)c(C(N)=O)s3)c2cc1OC` yielded an inhibition of 1.53%.
For `O=C(Nc1ccc(Oc2ccc3[nH]c(NC(=O)c4ccccc4)nc3c2)cc1)Nc1cc(C(F)(F)F)ccc1F`, the inhibition was 1.69%.
`Fc1ccc(-c2nc3n(c2-c2ccncc2)CCS3)cc1` was tested, and the inhibition was 2.72%.
Work on `Fc1ccc(-c2ncn(C3CCNCC3)c2-c2ccnc(Oc3ccc(F)c(F)c3)n2)cc1` yielded an inhibition of 0.29%.
Compound `COc1cccc(/C=N/Nc2ncnc3c2cnn3-c2cccc(OC)c2)c1` has an inhibition of 0.2%.
`C/C(Nc1ccc(S(N)(=O)=O)cc1)=C1/C(=O)Nc2ccccc21` gave an inhibition of 2.94%.
`NS(=O)(=O)c1ccc(N/N=C2\C(=O)Nc3ccc(C(=O)NCCCn4ccnc4)cc32)cc1` gave an inhibition of 3.05%.
`CN(C)CCOc1ccc(-c2cc(-c3ccc4c(c3)CCC4=NO)c(-c3ccncc3)o2)cc1` was tested, and the inhibition was -0.45%.
`COc1ccc2cc(-c3c(-c4ccncc4)nc(-c4ccc([S+](C)[O-])cc4C)n3C)ccc2c1` (centres undefined) gave an inhibition of -0.13%.
For `FC(F)(F)c1cccc(Nc2nccc(-c3cnn4nc(-c5ccccc5)ccc34)n2)c1`, the inhibition was 1.3%.
